Screen size: about 5,500 compounds; about 2,000 (36%) were called active. About 18% were inconclusive and are not listed. This is one part of the list. Unmarked numbers belong to inactive results. No stated cut-off is given here; in the data, active means normalized growth mostly below about 0.91 (no sharp cut-off); inconclusive means no clear call, values can overlap the other calls; inactive means mostly above about 0.92.
Experiment: chemical genetic growth profiling, strain panel (AID 1159580);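 further: tested at 20 µM; growth read once vehicle control cultures reached saturation at 30 °C; 1 = growth at the plate median or of vehicle wells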
Conditions: S. cerevisiae deletion strains, growth OD
[1] = locus YAR019C, strain CDC15, stronger effect = lower value
[2] = locus YBL105C, strain PKC1, stronger effect = lower value
[3] = locus YBR135W, strain CKS1, stronger effect = lower value
[4] = locus YBR136W, strain MEC1, stronger effect = lower value
[5] = locus YBR160W, strain CDC28, stronger effect = lower value
[6] = locus YDL017W, strain CDC7, stronger effect = lower value
[7] = locus YDL028C, strain MPS1, stronger effect = lower value
[8] = locus YDL101C, strain DUN1, stronger effect = lower value
[9] = locus YDL108W, strain KIN28, stronger effect = lower value
[10] = locus YDL132W, strain cdc53, stronger effect = lower value
[11] = locus YDL214C, strain PRR2, stronger effect = lower value
[12] = locus YDR052C, strain DBF4, stronger effect = lower value
[13] = locus YDR054C, strain cdc34, stronger effect = lower value
[14] = locus YDR226W, strain ADK1, stronger effect = lower value
[15] = locus YDR477W, strain SNF1, stronger effect = lower value
[16] = locus YER123W, strain YCK3, stronger effect = lower value
[17] = locus YER133W, strain GLC7, stronger effect = lower value
[18] = locus YFL009W, strain cdc4, stronger effect = lower value
[19] = locus YFL029C, strain CAK1, stronger effect = lower value
[20] = locus YFR003C, strain YPI1, stronger effect = lower value
[21] = locus YFR019W, strain FAB1, stronger effect = lower value
[22] = locus YFR028C, strain CDC14, stronger effect = lower value
[23] = locus YGR040W, strain KSS1, stronger effect = lower value
[24] = locus YGR052W, strain FMP48, stronger effect = lower value
[25] = locus YGR092W, strain DBF2, stronger effect = lower value
[26] = locus YHR030C, strain SLT2, stronger effect = lower value
[27] = locus YHR079C, strain IRE1, stronger effect = lower value
[28] = locus YHR082C, strain KSP1, stronger effect = lower value
[29] = locus YHR205W, strain SCH9, stronger effect = lower value
[30] = locus YIL147C, strain SLN1, stronger effect = lower value
[31] = locus YJL095W, strain BCK1, stronger effect = lower value
[32] = locus YJL128C, strain PBS2, stronger effect = lower value
[33] = locus YJL157C, strain FAR1, stronger effect = lower value
[34] = locus YJR016C, strain ILV3, stronger effect = lower value
[35] = locus YJR066W, strain TOR1 (second series), stronger effect = lower value
[36] = locus YJR066W, strain TOR1, stronger effect = lower value
[37] = locus YKL048C, strain ELM1, stronger effect = lower value
[38] = locus YKL067W, strain YNK1, stronger effect = lower value
[39] = locus YKL101W, strain HSL1, stronger effect = lower value
[40] = locus YKL193C, strain SDS22, stronger effect = lower value
[41] = locus YKL203C, strain TOR2, stronger effect = lower value
[42] = locus YLR113W, strain HOG1, stronger effect = lower value
[43] = locus YLR133W, strain CKI1, stronger effect = lower value
[44] = locus YLR403W, strain SFP1, stronger effect = lower value
[45] = locus YML070W, strain DAK1, stronger effect = lower value
[46] = locus YMR001C, strain CDC5, stronger effect = lower value
[47] = locus YMR205C, strain PFK2 (second series), stronger effect = lower value
[48] = locus YMR277W, strain FCP1, stronger effect = lower value
[49] = locus YNL006W, strain LST8, stronger effect = lower value
[50] = locus YNL020C, strain ARK1, stronger effect = lower value
[51] = locus YNL161W, strain CBK1, stronger effect = lower value
[52] = locus YNL183C, strain NPR1, stronger effect = lower value
[53] = locus YNL207W, strain RIO2, stronger effect = lower value
[54] = locus YNL222W, strain SSU72, stronger effect = lower value
[55] = locus YNL307C, strain MCK1 (second series), stronger effect = lower value
[56] = locus YOL078W, strain AVO1, stronger effect = lower value
[57] = locus YOL136C, strain PFK27, stronger effect = lower value
[58] = locus YOR061W, strain CKA2, stronger effect = lower value
[59] = locus YOR119C, strain RIO1, stronger effect = lower value
[60] = locus YOR231W, strain MKK1, stronger effect = lower value
[61] = locus YOR329C, strain SCD5, stronger effect = lower value
[62] = locus YPL031C, strain PHO85, stronger effect = lower value
[63] = locus YPL153C, strain RAD53, stronger effect = lower value
[64] = locus YPL204W, strain HRR25, stronger effect = lower value
[65] = locus YPL209C, strain IPL1, stronger effect = lower value
[66] = locus YPL256C, strain CLN2, stronger effect = lower value
[67] = locus YPR025C, strain CCL1, stronger effect = lower value
[68] = locus YPR106W, strain ISR1, stronger effect = lower value
[69] = locus YPR111W, strain DBF20, stronger effect = lower value
[70] = strain NNK1, stronger effect = lower value
[71] = strain TSCII, stronger effect = lower value

COc1ccc(NC(=O)O/N=C(/N)c2ccc(Oc3c(Cl)cncc3Cl)cc2)cc1
normalized growth [1]: 0.966 | normalized growth [2]: 0.974 | normalized growth [3]: 0.975 | normalized growth [4]: 0.982 | normalized growth [5]: 0.976 | normalized growth [6]: 0.98 | normalized growth [7]: 0.987 | normalized growth [8]: 0.969 | normalized growth [9]: 0.99 | normalized growth [10]: 0.966 | normalized growth [11]: 0.825 | normalized growth [12]: 0.986 | normalized growth [13]: 0.959 | normalized growth [14]: 0.965 | normalized growth [15]: 0.758 | normalized growth [16]: 0.575 (active) | normalized growth [17]: 0.751 | normalized growth [18]: 0.963 | normalized growth [19]: 0.971 | normalized growth [20]: 0.972 | normalized growth [21]: 0.527 (active) | normalized growth [22]: 0.963 | normalized growth [23]: 0.751 | normalized growth [24]: 0.694 | normalized growth [25]: 0.706 | normalized growth [26]: 0.71 (active) | normalized growth [27]: 0.618 | normalized growth [28]: 0.805 | normalized growth [29]: 0.743 | normalized growth [30]: 0.963 | normalized growth [31]: 0.578 | normalized growth [32]: 0.971 | normalized growth [33]: 0.805 | normalized growth [34]: 0.975 | normalized growth [35]: 0.572 (active) | normalized growth [36]: 0.69 | normalized growth [37]: 0.95 | normalized growth [38]: 0.866 | normalized growth [39]: 0.881 | normalized growth [40]: 0.97 | normalized growth [41]: 0.806 | normalized growth [42]: 0.604 (active) | normalized growth [43]: 0.825 | normalized growth [44]: 0.756 | normalized growth [45]: 0.804 | normalized growth [46]: 0.958 | normalized growth [47]: 0.898 | normalized growth [48]: 0.977 | normalized growth [49]: 0.981 | normalized growth [50]: 0.856 | normalized growth [51]: 0.962 | normalized growth [52]: 0.593 | normalized growth [53]: 0.957 | normalized growth [54]: 0.965 | normalized growth [55]: 0.745 | normalized growth [56]: 0.973 | normalized growth [57]: 0.793 | normalized growth [58]: 0.87 | normalized growth [59]: 0.781 | normalized growth [60]: 0.661 | normalized growth [61]: 0.971 | normalized growth [62]: 0.726 | normalized growth [63]: 0.728 | normalized growth [64]: 0.676 | normalized growth [65]: 0.963 | normalized growth [66]: 0.676 (active) | normalized growth [67]: 0.965 | normalized growth [68]: 0.98 | normalized growth [69]: 1 | normalized growth [70]: 1 | normalized growth [71]: 0.975

C/C(=N/NC(N)=S)c1ccc(Oc2c(Cl)cncc2Cl)cc1
normalized growth [1]: 0.997 | normalized growth [2]: 0.993 | normalized growth [3]: 0.983 | normalized growth [4]: 0.986 | normalized growth [5]: 0.989 | normalized growth [6]: 0.987 | normalized growth [7]: 0.992 | normalized growth [8]: 0.988 | normalized growth [9]: 0.987 | normalized growth [10]: 0.994 | normalized growth [11]: 1.01 | normalized growth [12]: 0.989 | normalized growth [13]: 0.978 | normalized growth [14]: 0.988 | normalized growth [15]: 0.999 | normalized growth [16]: 0.989 | normalized growth [17]: 0.969 | normalized growth [18]: 0.983 | normalized growth [19]: 1 | normalized growth [20]: 0.991 | normalized growth [21]: 0.99 | normalized growth [22]: 0.993 | normalized growth [23]: 0.989 | normalized growth [24]: 1.06 | normalized growth [25]: 0.97 | normalized growth [26]: 1.05 | normalized growth [27]: 0.932 | normalized growth [28]: 1.24 | normalized growth [29]: 1.07 | normalized growth [30]: 0.984 | normalized growth [31]: 0.944 | normalized growth [32]: 1.02 | normalized growth [33]: 0.993 | normalized growth [34]: 0.995 | normalized growth [35]: 0.953 | normalized growth [36]: 1.2 | normalized growth [37]: 1.03 | normalized growth [38]: 1.02 | normalized growth [39]: 1.03 | normalized growth [40]: 0.991 | normalized growth [41]: 1.06 | normalized growth [42]: 1.01 | normalized growth [43]: 1.01 | normalized growth [44]: 0.97 | normalized growth [45]: 1.01 | normalized growth [46]: 0.989 | normalized growth [47]: 1.03 | normalized growth [48]: 0.997 | normalized growth [49]: 0.993 | normalized growth [50]: 1.01 | normalized growth [51]: 1 | normalized growth [52]: 0.996 | normalized growth [53]: 0.995 | normalized growth [54]: 0.998 | normalized growth [55]: 1 | normalized growth [56]: 0.998 | normalized growth [57]: 1.02 | normalized growth [58]: 0.994 | normalized growth [59]: 1.02 | normalized growth [60]: 0.973 | normalized growth [61]: 0.991 | normalized growth [62]: 0.983 | normalized growth [63]: 0.953 | normalized growth [64]: 0.972 | normalized growth [65]: 0.998 | normalized growth [66]: 0.99 | normalized growth [67]: 0.988 | normalized growth [68]: 1 | normalized growth [69]: 1.02 | normalized growth [70]: 1.03 | normalized growth [71]: 0.994

Source: PubChem BioAssay AID1159580 (chemical genetic matrix, 2015)
